Data: PubChem BioAssay AID602140 (NMMLSC, 2011)
The other results are listed elsewhere or left out. Values without a mark were called inactive. How the calls were made is not given here.

The compounds below were run on Botulinum neurotoxin type F light chain protease (Clostridium botulinum) (assay: inhibition of botulinum toxin F LC protease – biochemical, flow cytometry, cherry pick 1, confirmation (AID 602140)). Conditions: multiplex microsphere protease cleavage assay, at 10 µM, active compounds read high.

| SMILES | inhibition |
| --- | --- |
| CC(=O)Nc1ccc(Oc2ccc3c(c2)C(=O)NC3=O)cc1 | -3.5% |
| COc1ccc(Br)cc1CNCCc1cccc(Cl)c1 | -10% |
| COCc1cc(=O)[nH]c(SC)n1 | -4.2% |
| Cc1onc(-c2ccccc2Cl)c1C(=O)NCCn1ccc2ccccc21 | -5.2% |
| CC1CCN(C(=O)c2ccc(S(=O)(=O)Cc3cc(F)ccc3F)c([N+](=O)[O-])c2)CC1 | 1.2% |
| CCOCCn1c(-c2ccccc2)nc2ccccc21 | -2.2% |
| CCOc1ccc(NC(=O)CC(Cc2ccc(Cl)cc2)C(=O)O)cc1 (configuration not stated) | -1.5% |
| O=C(O)c1cc(S(=O)(=O)NC2CCCc3ccccc32)ccc1O (configuration not stated) | -1.4% |
| CC(=O)c1cccc(NC(=O)N2CCCC2C(=O)NCCc2ccccc2)c1 (configuration not stated) | 0% |
| CCN1CCN(C(C(=O)NC2CCCC2)c2cc3c(cc2[N+](=O)[O-])OCO3)CC1 (configuration not stated) | -4.2% |
| Cc1cccc2cc3c(N)c(C(=O)N4CCCc5ccccc54)sc3nc12 | 0.3% |
| Brc1ccc2ncnc(NCc3cccnc3)c2c1 | -1.4% |
| CCCSc1nc2sc3c(c2c(=O)n1-c1ccc(OC)cc1)CCN(C)C3 | 5.3% |
| COc1ccccc1C1CCN(C(=S)Nc2ccc(Br)cc2)CC1 | 4.3% |
| CC(C)Cc1nnc(NC(=O)CCC(=O)Nc2ccc3cn[nH]c3c2)s1 | -1.9% |
| COc1ccccc1CNC(=O)C1Cc2ccccc2C(=O)O1 (configuration not stated) | -1.3% |
| CC1CCc2c(sc3nc4n(c(=O)c23)CCS4)C1 (configuration not stated) | -5.8% |
